# ALDH1A1 block: inhibitors of human aldehyde dehydrogenase 1A1 | Potency, µM (series often up to 75.3 µM), without a hit: at the top dose activity, negative = inhibition, most hits filed as inhibitors | 220,000 tested, 7.3% active | AID 1030 | P00352 | Purified ALDH1A1, NADH fluorescence, propionaldehyde substrate;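 further: potency means the concentration at half of the fitted maximal effect; plate controls were no enzyme wells and a reference inhibitor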
# PNC assembly inh: inhibitors of perinucleolar compartment assembly; activity change (PNC), negative = inhibition, % at 10 µM; 140,000 tested, 3.1% active; AID 2417; PC3M PTB-GFP, PNC prevalence imaging, 16 h; hits give low values;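 active means readout at or below -70, meaning at least 70% loss of cells showing the perinucleolar compartment, a nuclear body marking cancer cells; inconclusive means readout between -30 and a set limit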;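 further: plate controls were DMSO wells for no effect and camptothecin positive control wells for full effect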
#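 PC3M cells stably expressing PTB-GFP, 750–1000 cells/well, treated 16 h at 37 °C with compound (23 nl of library stock), in duplicate. After paraformaldehyde fixation and Hoechst stain, imaged at 20x; PNC prevalence scored by image analysis.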
# HPGD block: blocks human HPGD enzyme activity. P15428. 150,000 tested, 4.3% active. AID 894. purified HPGD, NADH fluorescence kinetic, PGE2 substrate. Potency, µM, for the others: at the highest dose activity change, negative = inhibition, usual class: inhibitors; further: potency means the concentration at half of the fitted maximal effect
# Target sequence (P15428 whole entry, looked up): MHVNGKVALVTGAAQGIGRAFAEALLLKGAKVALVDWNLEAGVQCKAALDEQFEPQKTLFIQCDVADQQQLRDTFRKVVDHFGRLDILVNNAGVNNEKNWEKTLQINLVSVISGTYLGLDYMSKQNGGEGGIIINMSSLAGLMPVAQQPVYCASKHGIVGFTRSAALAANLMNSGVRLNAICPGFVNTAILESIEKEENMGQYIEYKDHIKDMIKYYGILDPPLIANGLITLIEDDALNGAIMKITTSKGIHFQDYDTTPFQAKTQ
#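 NADH formation kinetics: reaction with 30 uM PGE2 and 1 mM NAD+ (final), 20 nM enzyme, Tris-HCl pH 8 with Tween 20, after 15 min compound preincubation at room temperature. Fluorescence change, last versus first of five reads.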
# Active calls of the source: *; u = inconclusive; x = no result shown; [ ] = dose if it differs, or a comment. An excerpt weighted towards active compounds, which were near 11% of everything screened. Unless noted, the call rests on the fitted dose curve; in most records, active means well fitted inhibition curve with a large enough effect (not every such curve was filed as active); inconclusive means small, poorly fitted or top-dose-only effect, or another doubt; inactive means no such curve, though single readings can be large or run the other way. Unless noted, on the % scale 0 is the no-effect control and ±100 the full control effect.
SMILES,ALDH1A1 block,PNC assembly inh,HPGD block
COc1ccc(CCC(=O)NNC(=S)NCc2ccc(F)cc2)cc1,-2%,x,x
Cc1ccc(NCc2nnc(SCc3ccc(C#N)cc3)n2Cc2ccco2)c(C)c1,-7%,2,1%
Cc1c(Cl)cn2c(=O)cc(CN(C)Cc3nc4ccccc4c(=O)[nH]3)nc2c1Cl,-4%,x,x
N#C/C(=C/c1cn(CC(=O)O)c2ccccc12)C(=O)Nc1ccccc1,25µM*,x,x
N#CC1=C(N)OC2=C(C(=O)CC(c3ccco3)C2)C1c1ccc(OCc2c(F)cccc2Cl)cc1 (stereo unspecified),8.9µM*,76,-22%
COc1c2ccccc2nc2occc12,4%,x,-14%
CCc1cc2cccc(C)c2nc1SCC(=O)c1ccc(NC(C)=O)cc1,u,u,-12%
CCC(C)C(NC(=O)OC(C)(C)C)C(=O)NC(C)C(N)=O (stereo unspecified),9%,x,x
Cc1cccc(-c2nnc(SCC(=O)N3c4ccccc4CCc4ccccc43)n2C)c1,11µM*,-4,-3%
Cc1cc([N+](=O)[O-])cc(C)c1OCC(=O)N/N=C/c1ccc(OC(=O)c2ccccc2Br)cc1,13%,62,-6%
CC1(NC(=S)N(CCO)CCO)CCS(=O)(=O)C1 (stereo unspecified),-12%,u,-11%
CCN(C(=O)CN1CCN(c2ccccc2O)CC1)c1c(N)n(Cc2ccccc2)c(=O)[nH]c1=O,-15%,4,-29%
O=C(COc1ccc(Cl)cc1Cl)NCc1ccncc1,u,-23,25µM*
CC(C)(C)c1ccc(C(=O)C=[N+]=[N-])cc1,6.3µM*,u,-22%
O=C(NCc1ccc(N2CCCC2=O)cc1)Nc1ccccc1,-2%,-21,-22%
CCOCCC(=O)Nc1cc(Cl)ccc1OC,-4%,0,-19%
O=C(NCCSc1c[nH]c2ccccc12)c1c(F)cccc1F,-4%,x,x
CCCn1c(SCC(=O)c2ccc3c(c2)NC(=O)CO3)nc2ccccc21,3.2µM*,23,-20%
COc1ccc(C2N(c3ccc(OC)cc3)C(=O)C3CCCN32)cc1 (stereo unspecified),u,-28,-8%
Cc1c(/C=N/O)c2ccccn2c1C=O,-6%,x,x
CCOC(=O)c1cc(-c2ccc(OC)cc2)n(CCC(=O)NC2CCN(Cc3ccccc3)CC2)c1C,-12%,x,x
COc1ccc(OCc2nnnn2-c2ccccc2)cc1,u,-93*,-8%
CCOc1ccc(-n2c(C)c(C(C)=O)c(C(C)=O)c2C)cc1,22µM*,u,-10%
O=C(NCCCN1CCOCC1)c1ccc(Cc2nc3ccccc3[nH]2)cc1,9%,x,-6%
CC(C)(c1ccccc1)c1ccc(OCCn2cnc3ccccc3c2=O)cc1,-6%,-3,-19%
SMILES,ALDH1A1 block,PNC assembly inh,HPGD block
CCCC(=O)Nc1nc2ccc(S(N)(=O)=O)cc2s1,u,-24,-7%
O=c1c2cnn(-c3ccc(F)cc3)c2ncn1Cc1ccccc1,10%,264,-22%
O=C(CCSc1ccccc1)NCCN1CCOCC1,-6%,11,-10%
Cc1cc(-c2cc(-c3ccc(Cl)cc3)nc(N)c2C#N)co1,u,10,u
NC(=O)c1ccc(-n2nnnc2Oc2ccccc2)cc1,-1%,-9,-2%
CCOc1ccc(Cc2onc3c2C(=O)CC(C)(C)C3)cc1OCC,8.9µM*,x,x
C=C1C(C(=O)Nc2cccc(OC)c2)C1C(=O)Nc1cccc(OC)c1 (stereo unspecified),-1%,x,x
COc1ccccc1-c1n[nH]c(=S)n1Cc1ccco1,3%,x,x
Cc1cc(C)c(S(=O)(=O)N(C)CC(=O)N2CCCCC2)c(C)c1,-14%,-16,u
Cc1ccc(CC(=O)N2CCC(c3nc4c(nnn4Cc4ccccc4)c(=O)[nH]3)CC2)cc1,-7%,15,u
O=C(COc1ccc(-c2nnco2)cc1)N1CCN(S(=O)(=O)c2ccccc2)CC1,6%,-81*,-3%
COC(=O)[C@H](Cc1ccccc1)NC(=O)O[C@@H]1C(=O)c2cc(Br)ccc2O[C@H]1c1ccc2c(c1)OCO2,u,x,-8%
Cc1ccc(C(=O)N2CCSC2=S)cc1,-1%,x,x
Cc1ccc(N2CCN(CCC(=O)O)CC2)cc1,8%[13.5 µM],x,-8%
CCCCS(=O)(=O)/C=C\C1C2C=CC(C2)C1S(=O)(=O)CCCC (stereo unspecified),u,41,1%
CCOC(=O)CSc1ncc(-c2ccc([N+](=O)[O-])cc2)[nH]1,-1%,3,-9%
Cc1ccc(C)o1,-5%,x,-7%
CC1=C(C(=O)Nc2ccccc2)C(c2ccc(C)cc2)N=C(Nc2nc3ccccc3o2)N1 (stereo unspecified),u,14,u
COC(=O)C1=C(C(=O)OC)[C@@H]2N(C)c3ccccc3[C@@]23C[C@@H](C(=O)OC)N(S(=O)(=O)c2ccc4c(c2)OCCN4C)C3=N1,u,x,-20%
NS(=O)(=O)c1ccc2c(c1)oc(=O)c1cc(S(N)(=O)=O)ccc12,10%,x,x
Cc1ccc(C(=O)CC2(O)C(=O)N(Cc3ccccc3)c3ccccc32)o1 (stereo unspecified),0.71µM*,44,-12%
O=C(NCCc1ccc(Cl)cc1)C1CCN(S(=O)(=O)N2CCCC2)CC1,3.2µM*,11,-5%
Fc1ccc(Nc2nc(Oc3ccc4c(c3)OCO4)nc(N3CCOCC3)n2)c(F)c1,12%,-95*,-4%
Cc1cc(-c2csc(N)n2)c(C)n1CCC(C)C,u,u,-9%
CCN(CC)C(=O)COc1ccc(CC(=O)O)cc1OC,-1%,-1,-3%
SMILES,ALDH1A1 block,PNC assembly inh,HPGD block
Cc1ccc(NC(=O)CCC(=O)NNC(=O)c2cccc([N+](=O)[O-])c2)cc1C,7%,-20,1%
COc1cc(NC(=S)NC(=O)c2cc(C)cc(C)c2)ccc1NC(=O)c1cccs1,14µM*,13,-18%
NS(=O)(=O)c1nc(S(=O)(=O)O)c2[nH]cnc2n1,2%[13.5 µM],x,-13%
COc1cccc(CN2C(=O)C3CCCN3c3ccc(S(=O)(=O)N4CCOCC4)cc32)c1 (stereo unspecified),u,62,-29%
O=C1NC(c2ccccc2)=N/C1=C/c1ccco1,18µM*,-27,u
O=C(c1ccc2snnc2c1)N1CCOCC1,3%,29,-7%
CN(c1nc2c(c(=O)n(C)c(=O)n2C)n1CC(=O)c1ccccc1)C1CCCCC1,28µM*,26,-8%
CCN(CC)Cc1cc(C(C)=O)ccc1OCC(C)C,1.1µM*,-24,-3%
Cn1cccc1C(=O)OCC(=O)NC(=O)NC1CCCCC1,-9%,x,x
O=[N+]([O-])c1cccc2c[nH]nc12,-15%,x,32µM*
COc1ccc(C2C3=C(CCCC3=O)Nc3nc(C(F)(F)F)nn32)c(OC)c1OC (stereo unspecified),-1%,-88*,-12%
C/C=C/c1ccc(OCCN2C(=O)NC(C)(C)C2=O)c(OC)c1,u,17,-10%
CCC(C)n1c(C)nc2c(c1=O)c1nc3ccccc3nc1n2-c1ccc2c(c1)OCCO2 (stereo unspecified),3%,-3,-15%

# Compound activity as filed in PubChem BioAssay.
